From PubChem BioAssay
TDP1 cell noCPT – qHTS for Inhibitors of human tyrosyl-DNA phosphodiesterase 1 (TDP1): qHTS in cells in absence of CPT. DT40 Tdp1-/- hTDP1 cells, no CPT, ATP luminescence, 48 h. Potency, µM (highest dose often 46.2 µM), for inactives: at the top dose activity change, negative = growth inhibition, hits mostly inhibitors. hit rate 15% among 420,000; further: potency means the concentration at half of the fitted maximal effect; nearly all actives have a fitted effect of over 55% in size
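Luminescent ATP content (CellTiter-Glo) served as the growth readout. Knockout chicken DT40 cells expressing human TDP1 were exposed to compounds without camptothecin for a minimum 48 hr at 37 °C.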
HT1080 IDH1KD tx – qHTS for induction of synthetic lethality in tumor cells producing 2HG: qHTS for the HT-1080-IDH1KD cell line; hit rate 2% among 360,000; AID 686971, 2013; Potency, µM (top dose mostly 46.1 µM), without a hit: at the highest dose activity, negative = toxicity, usual class: cytotoxic; HT-1080 IDH1 knockdown viability, ATP luminescence, 48 h;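 further: potency means the concentration at half of the fitted maximal effect; 0% = DMSO wells and -100% = cell-free medium wells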
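CellTiter-Glo luminescence after 48 h compound exposure at 37 degrees C of IDH1-knockdown HT-1080 cells in 5% FBS RPMI. %Activity scaled between DMSO wells and cell-free media wells, with curves fitted and assigned curve classes.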
IL-1B inflam inh – qHTS for Inhibitors of Inflammasome Signaling: IL-1-beta AlphaLISA Primary Screen. THP-1 LPS/ATP IL-1B secretion, AlphaLISA, 16 h; stronger effect = lower value. activity change, % at 57.5 µM. hit rate 4.7% among 360,000. AID 743279, 2014; in the data active means activity change below about -50%; inconclusive means mostly about -30% to -49%
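THP-1 cells pretreated 1 hr with compounds (up to 57.5 uM final), then stimulated with LPS (250 ng/mL final) plus ATP (1.25 mM final); secreted IL-1B measured by AlphaLISA after 16 hr, decreased signal indicating inhibition.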
HT1080-NT tox – qHTS for induction of synthetic lethality in tumor cells producing 2HG: qHTS for the HT-1080-NT fibrosarcoma cell line; HT-1080-NT fibrosarcoma viability, CellTiter-Glo ATP luminescence, 48 h; Potency, µM (doses to about 46.1 µM), inactives show at the top dose activity, negative = less viability, most hits filed as cytotoxic; hit rate 1.6% among 360,000; AID 686970, 2013;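 further: NT is the 2HG producing partner of a matched IDH1 knockdown line; potency means the concentration at half of the fitted maximal effect; 0% = DMSO-treated cells and -100% = media-only wells without cells; nearly all actives have a fitted effect of over 55% in size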
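A 48-hour cytotoxicity screen used HT-1080-NT cells plated 2 hours before compound delivery. ATP-based CellTiter-Glo luminescence measured viability, normalized to DMSO and no-cell controls.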
12-LOX inh – Primary qHTS assay for inhibitors of human arachidonate 12S-lipoxygenase (ALOX12): Round 2 | purified 12hLO, xylenol orange hydroperoxide absorbance | Potency, µM (highest dose often 108 µM), for inactives: top-dose activity change, negative = inhibition, actives largely listed as inhibitors | hit rate 1.1% among 580,000 | AID 1671190, 2021; further: potency means the concentration at half of the fitted maximal effect
Target sequence (P18054 whole entry, looked up): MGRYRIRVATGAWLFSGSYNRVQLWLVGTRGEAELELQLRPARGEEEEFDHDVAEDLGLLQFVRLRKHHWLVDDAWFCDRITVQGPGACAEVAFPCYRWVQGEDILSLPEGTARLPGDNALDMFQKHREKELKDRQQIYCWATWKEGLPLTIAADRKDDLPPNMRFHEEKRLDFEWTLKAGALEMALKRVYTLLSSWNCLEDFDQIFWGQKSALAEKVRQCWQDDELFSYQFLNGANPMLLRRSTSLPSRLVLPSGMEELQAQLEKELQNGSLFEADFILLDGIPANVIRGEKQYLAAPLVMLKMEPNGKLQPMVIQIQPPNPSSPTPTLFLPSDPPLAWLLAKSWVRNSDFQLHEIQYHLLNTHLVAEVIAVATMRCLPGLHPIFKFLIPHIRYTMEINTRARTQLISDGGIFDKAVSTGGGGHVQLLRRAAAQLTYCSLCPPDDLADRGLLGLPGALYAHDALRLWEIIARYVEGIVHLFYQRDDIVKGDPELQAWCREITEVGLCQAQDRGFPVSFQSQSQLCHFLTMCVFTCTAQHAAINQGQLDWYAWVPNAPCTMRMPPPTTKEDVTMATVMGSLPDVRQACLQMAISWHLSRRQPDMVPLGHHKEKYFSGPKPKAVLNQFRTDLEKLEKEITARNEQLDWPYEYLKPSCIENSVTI
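Purified human 12hLO at 150 nM in 25 mM Hepes, 0.01% Triton X-100, pH 7.0, preincubated 15 min at room temperature with compound. Reaction started with 40 uM arachidonic acid, 30 min at room temperature. Hydroperoxide measured by Fe-xylenol orange, 573/405 nm absorbance ratio.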
DT40 TDP1 CPT – qHTS for Inhibitors of human tyrosyl-DNA phosphodiesterase 1 (TDP1): qHTS in cells in presence of CPT. chicken DT40 Tdp1-/-;hTDP1 cells + 20 nM CPT, ATP luminescence, 48 h. Potency, µM (highest dose often 46.2 µM), for inactives: at the top dose activity change, negative = growth inhibition, actives largely listed as inhibitors. hit rate 12% among 420,000. AID 686979, 2013; further: potency means the concentration at half of the fitted maximal effect; nearly all actives have a fitted effect of over 55% in size
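Cell growth measured by CellTiter-Glo luminescence after a minimum 48 h, 37 C compound exposure with 20 nM CPT in Tdp1-knockout DT40 cells stably expressing hTDP1, seeded 400/well; qHTS titration format.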
* marks the source's active call; other numbers are inactive results; ? = inconclusive; . = no result given; [ ] = dose if it differs, or a comment. The entries come from a sample that favours hits as a whole. Unless noted, the call rests on the fitted dose curve; in most records, active means well fitted curve in the direction sought with a large enough effect; inconclusive means small, poorly fitted or top-dose-only effect, or another doubt; inactive means no such curve, though single readings can be large; an effect the other way counts as inactive or inconclusive. Unless noted, on the % scale 0 is the no-effect control and ±100 the full control effect.

SMILES	TDP1 cell noCPT	HT1080 IDH1KD tx	IL-1B inflam inh	HT1080-NT tox	12-LOX inh	DT40 TDP1 CPT
Cc1cc(N2CCOCC2)n2ncc(-c3ccc(Cl)cc3)c2n1	-16%	9%	15	24%	0%	1%
CCOCCOc1cc(NCc2ccccc2)c2ncn(C(C)C)c2c1	?	-22%	39	-24%	?	?
CC(C)NC(=O)C1(C)CCN1Cc1ccc(-c2ccccc2)cc1 (stereo not drawn)	8.2µM*	?	-8	?	5%	12µM*
COc1ccc(COc2cccnc2N)cc1	-30%	-4%	-1	0%	93%	-29%
CCC(C(=O)NCc1ccc(F)cc1)N(Cc1ccco1)C(=O)c1snc(C(N)=O)c1N (stereo not drawn)	-20%	-8%	-1	7%	-18%	-6%
COc1cc(/C=N/N(c2ccccc2)c2ccccc2)ccc1O	0%	16µM*	?	18µM*	0%	-10%
COc1ccc(NC(=O)c2cc(C3CC3)nc3c2cnn3C(C)C)cc1OC	?	0%	-6	2%	12%	?
CCOC(=O)c1c(C)n(-c2ccc(C)cc2)c2ccc(OCC(O)CN3CCN(C)CC3)cc12 (stereo not drawn)	?	18µM*	-58*	21µM*	?	-88%
COc1cc(C[C@H]2C(=O)OC[C@@H]2Cc2ccc(OC)c(OC)c2)ccc1O	1.7µM*	.	.	.	0%	2.4µM*
CCOC(=O)c1c(NC(=O)/C=C/C(=O)O)sc(C)c1-c1ccc(F)cc1	?	?	-101*	21µM*	9%	?
CCn1nnc(-c2ccccc2NC(=O)c2cc(OC)cc(OC)c2)n1	?	12%	-9	-2%	22%	?
COc1ccc(C2N(S(=O)(=O)c3ccccc3)CCN2S(=O)(=O)c2ccc(C)cc2)cc1 (stereo not drawn)	14µM*	-3%	33	2%	25%	16µM*
CCc1cccc(CC)c1NC(=O)Cn1nnc2sc3c(c2c1=O)CCCC3	8.2µM*	.	.	.	-13%	?
COc1cc(-c2noc(C3CC(=O)N(c4cc(C)ccc4C)C3)n2)cc(OC)c1OC (stereo not drawn)	16µM*	.	.	.	-24%	18µM*
CCOc1ccccc1N(CC(=O)N1CCN(Cc2ccccc2)CC1)S(=O)(=O)c1ccccc1	8.2µM*	-6%	-5	-14%	5%	23µM*
COc1ccc(NC(=O)CC2C(=O)NCCN2C(=O)Nc2ccc(C(F)(F)F)cc2)cc1 (stereo not drawn)	5%	?	-79*	?	?	-18%
CCCCn1nnnc1C(c1cc2ccccc2o1)N(CCC#N)Cc1ccccc1 (stereo not drawn)	?	-11%	-17	-24%	1%	16µM*
Cc1cc(C)c(CNC(=O)c2nc(-c3ccc(CN(C)C)cc3)cc3c2ccn3C(C)C)c(=O)[nH]1	.	.	.	.	20%	.
CCOC1CCCc2oc(-c3ccc(OC)cc3)c(C#CCCO)c21 (stereo not drawn)	16µM*	?	.	-19%	-23%	?
COc1ccc(-c2nc3ccc(NC(C)=O)cc3c(=O)n2Cc2cccc(Cl)c2)cc1COc1ccc(NC(C)=O)cc1	13µM*	-14%	.	-21%	.	11µM*
CSc1nc(O)c(/C=C2\C=Nc3ccccc32)[nH]1	?	12%	-13	2%	?	?
Cc1cc(N2CCN(Cc3cn(C)nc3-c3ccccc3F)CC2)cc(C)n1	5.8µM*	?	?	?	2%	5.8µM*
COc1ccc(NC(=O)CN(C)C(=O)c2cc3c(cc2Cl)N2CCCCCC2=NS3(=O)=O)cc1	-1%	0%	6	-3%	7%	1%
COc1cc(NC(=O)Nc2nc(C(N)C(C)C)cs2)cc(OC)c1OC (stereo not drawn)	?	?	-5	16µM*	-2%	?
CC(C)(C)C(=O)N1CCC2(CC1)OCC(C(=O)NCC1CCCO1)N2C(=O)c1ccc(F)cc1 (stereo not drawn)	.	.	.	.	39%	.
SMILES	TDP1 cell noCPT	HT1080 IDH1KD tx	IL-1B inflam inh	HT1080-NT tox	12-LOX inh	DT40 TDP1 CPT
Cc1ccc(S(=O)(=O)c2nc(S(C)(=O)=O)sc2N2CCC(C(N)=O)CC2)cc1	21%	0%	-11	-7%	0%	0%
COc1ccc(C(=O)N2CCC3(CC2)CC(N(C(=O)c2ccccc2)C2CC2)CCO3)cn1 (stereo not drawn)	.	.	.	.	47%	.
COC[C@@H]1CN(C(=O)c2ccc3c(c2)OCO3)C[C@H]1c1ccccn1	.	.	.	.	30%	.
CC1=C(C(=O)Nc2cccc(C(F)(F)F)c2)C(c2ccc(Cl)cc2)n2ncnc2N1 (stereo not drawn)	.	.	.	.	-7%	.
Cc1cc2nc(C(=O)Nc3ccc(C(C)C)cc3)c(=O)n(C)c2cc1C	.	.	.	.	-29%	.
COCC1CN(C(C)=O)CC12CCN(Cc1cccc(OC)n1)CC2 (stereo not drawn)	.	.	.	.	41%	.
Cc1[nH]c2ccccc2c1/C=N/Nc1ccc([N+](=O)[O-])cc1S(=O)(=O)Nc1ccc(Cl)cc1	15µM*	9%	1	1%	?	21µM*
O=C(NCc1cccc(F)c1)c1cccc2c1C(=O)c1ccc(N3CCCC3)cc1S2(=O)=O	12µM*	0%	0	0%	.	?
CCOc1cccc(C2C=C(c3ccc4c(c3)OCO4)NC(c3ccc(Cl)cc3)N2)c1O (stereo not drawn)	13µM*	.	.	.	.	10µM*
O/C(=C\c1nc2ccccc2nc1/C=C(\O)c1ccccc1)c1ccccc1	?	?	-98*	21µM*	.	?
COc1ccc(C2CC2C(=O)c2ccccn2)cc1 (stereo not drawn)	3%	1%	-14	2%	-11%	11%
CCN(C(C)=O)C1CCN(C(C)c2ccccc2)C1 (stereo not drawn)	.	.	.	.	6%	.
CN1CCCCCC(O)c2cc(C(=O)NCCc3ccncc3)ccc21 (stereo not drawn)	.	.	.	.	95%	.
COc1ccc(-c2cn(-c3ccc(C)c(C)c3)c(=S)[nH]2)cc1OC	16µM*	-1%	-16	-4%	28µM*	-23%
O=C(COC(=O)c1ccc(NS(=O)(=O)c2cccs2)cc1)NCc1ccco1	2.9µM*	8.2µM*	8	9.2µM*	.	4.1µM*
CCN1CCN(C(=S)NC(CC(=O)c2ccccc2)c2ccccc2)CC1 (stereo not drawn)	-24%	-4%	?	-7%	51%	9%
Cc1cnc2c(C(=O)N[C@H](C3CCNCC3)C3CC(O)C3)cnn2c1 (stereo partly drawn)	.	.	.	.	85%	.
